The source of these data is PubChem BioAssay (EPA / NIEHS).

SMILES strings stand for the structures. Inconclusive results are not listed. Activity calls are given as the source filed them. How the source made its calls, unless noted: active means hit-call score of the fitted dose curve at least 0.9, where 1 is the maximum; inactive means score below 0.9.

Read-out in experiment [1]: E-selectin (Homo sapiens) (UniProt P16581)
Kind of experiment: BSK_SAg_Eselectin: BioMAP Diversity Plus: SAg Assay for Eselectin Biomarker Activity (AID 2283091). Particulars: primary human HUVEC with PBMC; actives raise or lower the signal. The gist of the method: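 E-selectin ELISA readout at 24 h post-dosing in human umbilical vein endothelial cell/PBMC co-culture; gain or loss of signal fitted relative to DMSO baseline.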

Read-out in experiment [2]: Monokine induced gamma interferon (MIG), CXCL9 (gene 4283)
Kind of experiment: BSK_SAg_MIG: BioMAP Diversity Plus: SAg Assay for Monokine induced gamma interferon (MIG) Biomarker Activity (AID 2283092). Particulars: primary human HUVEC with PBMC; actives raise or lower the signal. The gist of the method: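 Endothelial cells and PBMC were co-cultured, exposed to test chemicals, and sampled 24 h later. MIG was measured by ELISA, and responses were fitted in both directions relative to DMSO.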

Experiment [3] in a line: BSK_SAg_PBMCCytotoxicity: PBMC Cytotoxicity Assessment in the BioMAP Diversity Plus: SAg Assay (AID 2283093).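 Further: fitted both ways against DMSO so a hit may be loss or gain of signal.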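 On AC50: PBMC superantigen activated with SEB plus TSST-1 one hour after compound addition.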 Particulars: primary human HUVEC with PBMC. The essentials: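 PBMC viability by Alamar Blue reduction, fluorescence read at 546/580 nm after 6 h dye exposure. Cells were dosed 1 h before SEB plus TSST-1 activation (20 ng/mL final each), then held 90 h; endothelial/PBMC human co-culture.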

Experiment [4] is described as follows: BSK_SAg_Proliferation: Cell Proliferation Assessment in the BioMAP Diversity Plus: SAg Assay (AID 2283095).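 Further: relative cell number as total protein by SRB absorbance in sub-confluent culture.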 Particulars: primary human HUVEC with PBMC. The gist of the method: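 Absorbance of sulforhodamine B at 560 nm reports total protein in a human vascular endothelial/PBMC co-culture after 96 h chemical exposure. Gain or loss of signal is fitted in both directions against DMSO.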

A short description of experiment [5]: BSK_SAg_SRB: Viability Assessment in the BioMAP Diversity Plus: SAg Assay (AID 2283096).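 Further: cells read one day after compound addition; hits may be either gain or loss of signal compared with DMSO.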 Particulars: primary human HUVEC with PBMC. The essentials: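 Compounds were added to a human vascular co-culture of umbilical vein endothelium and PBMC. After 24 h, parallel cultures were fixed with 10% TCA, stained with 0.1% sulforhodamine B and read at 560 nm. Gain or loss of signal was fitted relative to DMSO.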

The target of experiment [6] is human CYP2C9, CYP2C9 (gene 1559) (UniProt P11712). Nature of the experiment: NVS_ADME_hCYP2C9: NovaScreen (NVS) CYP450-related Enzyme Activity (ADME) Assay for human CYP2C9 (AID 2283108; active means hit-call score of the fitted dose curve at least 0.9, where 1 is the maximum). The essentials: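 Recombinant human CYP2C9 expressed in SF9 cells, fluorogenic substrate, fluorescence read 0.75 h after dosing. Chemicals first run in duplicate at 10 uM, with actives followed in concentration series; loss of signal versus acetonitrile baseline.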

In experiment [7] the target is Cytochrome P450 2C19 (Homo sapiens) (UniProt P33261). Nature of the experiment: NVS_ADME_hCYP2C19: NovaScreen (NVS) CYP450-related Enzyme Activity (ADME) Assay for human CYP2C19 (AID 2283113; active means hit-call score of the fitted dose curve at least 0.9, where 1 is the maximum;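 on AC50: potency for inhibition seen as loss of fluorescent signal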). The gist of the method:
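Recombinant insect-cell-expressed enzyme, fluorescent substrate, 1 h after chemical addition, fluorescence intensity. Baseline = acetonitrile vehicle; activity scored as signal loss. Primary HTS single concentration 10 uM, duplicate; actives retested in concentration series.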

Read-out in experiment [8]: Interleukin-8 (IL8), CXCL8 (gene 3576)
Kind of experiment: BSK_SAg_IL8: BioMAP Diversity Plus: SAg Assay for Interleukin-8 (IL8) Biomarker Activity (AID 2283094). Particulars: primary human HUVEC with PBMC; actives raise or lower the signal. The essentials:
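Chemicals were dosed onto a human endothelial–PBMC co-culture, and IL-8 was quantified by ELISA after 24 h. Both increases and decreases were fitted relative to DMSO.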

The target of experiment [9] is human CYP1A2, CYP1A2 (gene 1544) (UniProt P05177). Kind of experiment: NVS_ADME_hCYP1A2: NovaScreen (NVS) CYP450-related Enzyme Activity (ADME) Assay for human CYP1A2 (AID 2283102; active means hit-call score of the fitted dose curve at least 0.9, where 1 is the maximum;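 further: potency for inhibition since loss of fluorescence marks reduced CYP1A2 activity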). The gist of the method:
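Fluorescence-intensity enzyme activity read-out, taken 0.5 h post-dosing, using insect-cell-derived recombinant CYP1A2 and specific fluorescent substrate. Acetonitrile served as negative control/baseline. Single-concentration duplicate screen at 10 uM, then concentration-response follow-up.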

Experiment [10] concerns the target human CYP19A1, CYP19A1 (gene 1588) (UniProt P11511). Kind of experiment: NVS_ADME_hCYP19A1: NovaScreen (NVS) CYP450-related Enzyme Activity (ADME) Assay for human CYP19A1 (AID 2283098; active means hit-call score of the fitted dose curve at least 0.9, where 1 is the maximum). The gist of the method:
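Fluorescence intensity read-out; activity taken as signal loss relative to acetonitrile vehicle. Extracted enzyme, specific substrate, no cells, 0.5 h exposure. Duplicate single-point screen at 10 uM, then concentration–response follow-up for actives.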

Experiment [11] deals with Cytochrome P450 3A4 (Homo sapiens) (UniProt P08684). Kind of experiment: NVS_ADME_hCYP3A4: NovaScreen (NVS) CYP450-related Enzyme Activity (ADME) Assay for human CYP3A4 (AID 2283110; active means hit-call score of the fitted dose curve at least 0.9, where 1 is the maximum). The gist of the method: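 Recombinant CYP3A4 from insect cells, fluorescence enzyme read-out, 0.33 h after chemical addition. Acetonitrile = negative control/baseline. Primary HTS: 10 uM in duplicate; actives re-tested in concentration series.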

For experiment [12], the target named is rat CYP2A2, Cyp2a2 (gene 24895) (UniProt P15149). Kind of experiment: NVS_ADME_rCYP2A2: NovaScreen (NVS) CYP450-related Enzyme Activity (ADME) Assay for rat CYP2A2 (AID 2283116; active means hit-call score of the fitted dose curve at least 0.9, where 1 is the maximum). The essentials: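 Compounds first tested in duplicate at 10 uM, then in singleton concentration series up to 20 uM when over threshold. Activity of the recombinant enzyme read by fluorescence at 0.2 h, normalised to acetonitrile vehicle.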

The test system of the next experiment is rat CYP2B1, gene 24300. Nature of the experiment: NVS_ADME_rCYP2B1: NovaScreen (NVS) CYP450-related Enzyme Activity (ADME) Assay for rat CYP2B1 (AID 2283117; active means hit-call score of the fitted dose curve at least 0.9, where 1 is the maximum). The gist of the method: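 Cell-free fluorescence enzyme assay, recombinant rat CYP2B1, 0.75 h after dosing. Single-concentration duplicates at 10 uM preceded concentration series (max 20 uM) for actives; acetonitrile as negative-control baseline.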

Experiment [13] concerns the target human CYP2D6, CYP2D6 (gene 1565) (UniProt P10635). Kind of experiment: NVS_ADME_hCYP2D6: NovaScreen (NVS) CYP450-related Enzyme Activity (ADME) Assay for human CYP2D6 (AID 2283107; active means hit-call score of the fitted dose curve at least 0.9, where 1 is the maximum). The gist of the method: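 Fluorescence intensity read 1 h post-dosing; insect-cell-expressed recombinant protein with fluorogenic substrate, no cells. Activity is scored as signal loss relative to acetonitrile baseline, first at a single 10 uM concentration in duplicate, then as concentration series for confirmed actives.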

For experiment [14], the target named is human CYP2C8, CYP2C8 (gene 1558) (UniProt P10632). Nature of the experiment: NVS_ADME_hCYP2C8: NovaScreen (NVS) CYP450-related Enzyme Activity (ADME) Assay for human CYP2C8 (AID 2283104). The gist of the method:
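Fluorescence readout of substrate turnover by recombinant CYP2C8 after 0.5 h, baseline acetonitrile. Single-concentration duplicate screen at 10 uM preceded singleton concentration series (max 20 uM) for compounds passing the inhibition threshold.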

For experiment [15], the target named is human CYP2J2, CYP2J2 (gene 1573) (UniProt P51589). Kind of experiment: NVS_ADME_hCYP2J2: NovaScreen (NVS) CYP450-related Enzyme Activity (ADME) Assay for human CYP2J2 (AID 2283106; active means hit-call score of the fitted dose curve at least 0.9, where 1 is the maximum). The gist of the method: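 Chemicals were first tested at 10 uM in duplicate, and hits meeting criteria such as 30% inhibition were run in singleton concentration series with a 20 uM top concentration. Enzyme activity of recombinant CYP2J2 was measured by fluorescence after 1 h, relative to acetonitrile.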

For experiment [16], the target named is rat CYP1A2, Cyp1a2 (gene 24297) (UniProt P04799). Kind of experiment: NVS_ADME_rCYP1A2: NovaScreen (NVS) CYP450-related Enzyme Activity (ADME) Assay for rat CYP1A2 (AID 2283115; active means hit-call score of the fitted dose curve at least 0.9, where 1 is the maximum). The essentials:
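Primary testing ran in duplicate at 10 uM, with actives re-tested across concentration series. Fluorescence intensity from substrate turnover by recombinant protein, measured 1 hour post-dosing, with signal loss scored against acetonitrile vehicle.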

human CYP2C9, CYP2C9 (gene 1559), sequence (P11712 whole entry, looked up): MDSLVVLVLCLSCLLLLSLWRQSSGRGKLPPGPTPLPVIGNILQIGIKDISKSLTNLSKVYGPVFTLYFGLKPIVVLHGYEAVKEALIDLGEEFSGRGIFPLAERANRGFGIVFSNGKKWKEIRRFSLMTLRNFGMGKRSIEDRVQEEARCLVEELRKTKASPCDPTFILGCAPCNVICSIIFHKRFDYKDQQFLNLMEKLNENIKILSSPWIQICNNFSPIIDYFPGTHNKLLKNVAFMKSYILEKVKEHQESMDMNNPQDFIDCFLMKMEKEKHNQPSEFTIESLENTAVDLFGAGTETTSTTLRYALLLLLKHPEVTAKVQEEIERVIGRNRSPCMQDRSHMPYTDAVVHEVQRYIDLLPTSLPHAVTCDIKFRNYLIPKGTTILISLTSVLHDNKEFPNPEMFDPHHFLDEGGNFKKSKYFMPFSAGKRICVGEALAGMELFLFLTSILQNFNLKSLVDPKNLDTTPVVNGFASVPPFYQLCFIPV
E-selectin (Homo sapiens), sequence (P16581 whole entry, looked up): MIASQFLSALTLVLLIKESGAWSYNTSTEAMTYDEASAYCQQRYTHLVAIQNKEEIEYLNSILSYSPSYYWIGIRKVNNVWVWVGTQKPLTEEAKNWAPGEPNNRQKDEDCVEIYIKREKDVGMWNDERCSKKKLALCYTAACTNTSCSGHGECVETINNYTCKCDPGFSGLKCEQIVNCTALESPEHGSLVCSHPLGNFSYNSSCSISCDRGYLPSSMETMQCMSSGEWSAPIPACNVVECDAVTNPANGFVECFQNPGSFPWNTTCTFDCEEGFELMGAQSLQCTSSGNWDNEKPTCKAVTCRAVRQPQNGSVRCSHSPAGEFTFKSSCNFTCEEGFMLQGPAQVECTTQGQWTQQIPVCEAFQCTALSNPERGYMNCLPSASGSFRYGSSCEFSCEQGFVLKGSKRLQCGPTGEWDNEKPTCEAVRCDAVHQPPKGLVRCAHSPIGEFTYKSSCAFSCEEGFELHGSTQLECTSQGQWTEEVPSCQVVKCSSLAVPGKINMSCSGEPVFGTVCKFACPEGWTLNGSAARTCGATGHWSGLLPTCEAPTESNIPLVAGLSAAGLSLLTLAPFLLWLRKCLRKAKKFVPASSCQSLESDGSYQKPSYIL
rat CYP2A2, Cyp2a2 (gene 24895), sequence (P15149 whole entry, looked up): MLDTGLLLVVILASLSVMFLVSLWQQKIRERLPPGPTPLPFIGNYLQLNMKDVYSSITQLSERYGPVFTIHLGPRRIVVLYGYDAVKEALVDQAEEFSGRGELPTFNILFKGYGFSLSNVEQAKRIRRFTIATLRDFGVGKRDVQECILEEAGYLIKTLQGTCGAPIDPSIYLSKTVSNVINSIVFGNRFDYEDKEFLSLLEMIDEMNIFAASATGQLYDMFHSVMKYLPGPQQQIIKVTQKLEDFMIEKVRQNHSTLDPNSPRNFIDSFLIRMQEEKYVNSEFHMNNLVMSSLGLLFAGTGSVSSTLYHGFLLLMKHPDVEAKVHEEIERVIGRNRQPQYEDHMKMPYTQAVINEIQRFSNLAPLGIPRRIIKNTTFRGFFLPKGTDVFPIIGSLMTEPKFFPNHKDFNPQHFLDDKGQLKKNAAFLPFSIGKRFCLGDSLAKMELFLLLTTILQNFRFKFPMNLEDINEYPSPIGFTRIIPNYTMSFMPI
human CYP1A2, CYP1A2 (gene 1544), sequence (P05177 whole entry, looked up): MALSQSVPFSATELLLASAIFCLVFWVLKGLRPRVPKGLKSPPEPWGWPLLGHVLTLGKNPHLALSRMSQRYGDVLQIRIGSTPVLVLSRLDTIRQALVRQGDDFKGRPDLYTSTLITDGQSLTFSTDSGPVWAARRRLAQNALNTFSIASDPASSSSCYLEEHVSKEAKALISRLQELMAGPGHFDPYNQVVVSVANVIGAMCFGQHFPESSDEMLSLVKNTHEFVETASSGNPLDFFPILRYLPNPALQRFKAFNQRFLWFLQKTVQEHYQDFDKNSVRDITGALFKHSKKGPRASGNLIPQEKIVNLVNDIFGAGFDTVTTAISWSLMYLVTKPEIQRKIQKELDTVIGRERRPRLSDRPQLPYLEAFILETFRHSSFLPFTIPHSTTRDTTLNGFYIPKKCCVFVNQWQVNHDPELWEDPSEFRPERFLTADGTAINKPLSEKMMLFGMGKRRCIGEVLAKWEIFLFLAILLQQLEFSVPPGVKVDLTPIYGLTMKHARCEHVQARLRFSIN
rat CYP1A2, Cyp1a2 (gene 24297), sequence (P04799 whole entry, looked up): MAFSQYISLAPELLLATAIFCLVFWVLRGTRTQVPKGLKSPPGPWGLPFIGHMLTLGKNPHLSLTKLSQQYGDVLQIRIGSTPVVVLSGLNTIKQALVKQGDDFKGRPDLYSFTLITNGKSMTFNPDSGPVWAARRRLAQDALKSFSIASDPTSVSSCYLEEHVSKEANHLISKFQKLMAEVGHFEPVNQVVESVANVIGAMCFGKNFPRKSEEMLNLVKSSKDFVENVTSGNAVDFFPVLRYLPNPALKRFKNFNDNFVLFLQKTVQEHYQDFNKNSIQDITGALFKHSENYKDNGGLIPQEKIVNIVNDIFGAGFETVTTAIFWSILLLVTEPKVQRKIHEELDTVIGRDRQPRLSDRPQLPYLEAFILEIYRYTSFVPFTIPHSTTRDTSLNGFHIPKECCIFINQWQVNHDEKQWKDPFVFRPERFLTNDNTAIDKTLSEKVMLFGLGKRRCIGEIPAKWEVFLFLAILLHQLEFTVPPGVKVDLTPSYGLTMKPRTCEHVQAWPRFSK
human CYP2D6, CYP2D6 (gene 1565), sequence (P10635 whole entry, looked up): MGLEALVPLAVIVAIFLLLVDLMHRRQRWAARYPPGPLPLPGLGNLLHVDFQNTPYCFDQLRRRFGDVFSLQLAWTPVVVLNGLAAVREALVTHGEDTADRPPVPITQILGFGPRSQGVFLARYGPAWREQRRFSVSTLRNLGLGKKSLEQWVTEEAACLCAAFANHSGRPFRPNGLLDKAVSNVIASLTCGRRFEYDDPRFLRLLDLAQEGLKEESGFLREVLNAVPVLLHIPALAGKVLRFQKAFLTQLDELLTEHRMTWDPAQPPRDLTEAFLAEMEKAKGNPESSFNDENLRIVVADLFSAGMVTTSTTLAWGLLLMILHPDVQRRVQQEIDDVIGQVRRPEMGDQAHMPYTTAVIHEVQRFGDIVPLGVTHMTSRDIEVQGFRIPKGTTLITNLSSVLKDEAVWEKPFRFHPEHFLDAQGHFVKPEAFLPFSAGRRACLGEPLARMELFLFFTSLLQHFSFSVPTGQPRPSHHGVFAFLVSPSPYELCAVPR
Cytochrome P450 3A4 (Homo sapiens), sequence (P08684 whole entry, looked up): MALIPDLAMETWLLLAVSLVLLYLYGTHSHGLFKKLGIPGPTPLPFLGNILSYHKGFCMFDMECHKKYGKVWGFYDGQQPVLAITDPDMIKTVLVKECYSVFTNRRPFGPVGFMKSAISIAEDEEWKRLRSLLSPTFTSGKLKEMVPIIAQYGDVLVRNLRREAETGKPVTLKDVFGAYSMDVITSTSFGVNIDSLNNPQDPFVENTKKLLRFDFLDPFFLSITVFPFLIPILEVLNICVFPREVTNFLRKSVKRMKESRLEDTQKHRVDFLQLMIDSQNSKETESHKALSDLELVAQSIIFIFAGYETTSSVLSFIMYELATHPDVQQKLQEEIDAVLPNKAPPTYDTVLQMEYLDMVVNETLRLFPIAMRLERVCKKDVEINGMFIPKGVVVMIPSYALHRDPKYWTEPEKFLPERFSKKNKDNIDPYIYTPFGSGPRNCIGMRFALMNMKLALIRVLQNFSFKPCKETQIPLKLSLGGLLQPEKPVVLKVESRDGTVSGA
human CYP19A1, CYP19A1 (gene 1588), sequence (P11511 whole entry, looked up): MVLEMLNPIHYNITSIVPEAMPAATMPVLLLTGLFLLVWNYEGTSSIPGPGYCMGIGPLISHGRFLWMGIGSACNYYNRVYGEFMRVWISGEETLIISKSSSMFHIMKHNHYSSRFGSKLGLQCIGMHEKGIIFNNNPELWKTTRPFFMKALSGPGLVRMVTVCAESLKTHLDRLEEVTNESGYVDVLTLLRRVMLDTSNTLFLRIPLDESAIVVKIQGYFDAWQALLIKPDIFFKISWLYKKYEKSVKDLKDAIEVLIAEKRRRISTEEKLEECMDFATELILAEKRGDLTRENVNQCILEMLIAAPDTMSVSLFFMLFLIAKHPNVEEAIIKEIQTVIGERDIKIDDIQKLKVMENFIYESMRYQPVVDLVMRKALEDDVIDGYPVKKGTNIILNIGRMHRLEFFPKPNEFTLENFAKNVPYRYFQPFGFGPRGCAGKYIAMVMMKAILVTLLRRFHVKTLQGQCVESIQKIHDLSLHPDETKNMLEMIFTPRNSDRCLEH
human CYP2C8, CYP2C8 (gene 1558), sequence (P10632 whole entry, looked up): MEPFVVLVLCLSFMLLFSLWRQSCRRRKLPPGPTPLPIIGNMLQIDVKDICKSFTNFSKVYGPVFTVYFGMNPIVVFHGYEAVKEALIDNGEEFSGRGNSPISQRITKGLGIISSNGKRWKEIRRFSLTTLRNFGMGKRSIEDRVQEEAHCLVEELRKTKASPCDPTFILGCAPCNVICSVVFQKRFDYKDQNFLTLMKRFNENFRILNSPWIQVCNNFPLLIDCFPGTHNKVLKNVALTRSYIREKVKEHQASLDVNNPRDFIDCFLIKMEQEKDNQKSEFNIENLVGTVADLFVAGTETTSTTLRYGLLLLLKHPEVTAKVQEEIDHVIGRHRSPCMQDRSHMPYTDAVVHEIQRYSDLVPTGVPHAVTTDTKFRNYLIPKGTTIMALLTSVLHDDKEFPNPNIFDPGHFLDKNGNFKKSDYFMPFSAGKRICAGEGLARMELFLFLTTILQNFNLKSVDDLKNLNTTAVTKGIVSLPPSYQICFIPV

On to `CC(C)=CC1C(C(=O)OCN2C(=O)C3=C(CCCC3)C2=O)C1(C)C` (stereo not given), for which the AC50 in experiment [1] is 14.4 µM (active); in experiment [2] it was 34.2 µM (active); in experiment [3] it was 26.1 µM (active); in experiment [4], 26.1 µM (active); in experiment [6] it was 10 µM (active); in [7], 6.88 µM (active). Moreover, in [5], the result was inactive.
Take `CSC1=N[C@@](C)(c2ccccc2)C(=O)N1Nc1ccccc1`: the AC50 was 8.29 µM (active) in [1]; 7.23 µM (active) in experiment [3]; 8.81 µM (active) in [8]; 9.67 µM (active) in experiment [4]; 0.776 µM (active) in [7]. The result in [2] and in [5] was inactive.
For the compound `CN(C)C(=O)Nc1cccc(C(F)(F)F)c1`, the result in [1], in experiment [2], in experiment [3], in [8], in [4] and in experiment [5] was inactive. Further, in [9], the AC50 was 5.3 µM (active).
For the compound `C=C(C)[C@H]1Cc2c(ccc3c2O[C@@H]2COc4cc(OC)c(OC)cc4[C@@H]2C3=O)O1`, the AC50 was 4.05 µM (active) in [1]; 27.2 µM (active) in experiment [2]; 1.61 µM (active) in experiment [8]; 5.57 µM (active) in experiment [4]; 5.52 µM (active) in experiment [5]; 0.434 µM (active) in experiment [7]. Also, the outcome in [3] was “inactive”; in [10], “inactive”; in [11], “inactive”; in experiment [12], “inactive”; in the experiment with rat CYP2B1, gene 24300, “inactive”.
In the case of `CSc1nnc(C(C)(C)C)c(=O)n1N`, the outcome in experiment [1], in experiment [2], in [3], in experiment [8], in experiment [4] and in experiment [5] was inactive. Moreover, the compound was classed as inactive in [13] and in [7].
For the compound `C#CCC1=C(C)C(OC(=O)C2C(C=C(C)C)C2(C)C)CC1=O` (stereo not given), the AC50 in experiment [1] was 31.3 µM (active); in experiment [2] it was 36.6 µM (active); in [3] it was 32.9 µM (active); in [8], 26 µM (active); in [4], 34 µM (active); in experiment [5], 26.9 µM (active). For the same compound, the AC50 was 10 µM (active) in experiment [15], 7.23 µM (active) in [6] and 3.46 µM (active) in experiment [12]. In addition, in experiment [14], the call was inactive.
On to `Cc1cc(C2CC2)nc(Nc2ccccc2)n1`, for which the AC50 was 34.4 µM (active) in experiment [1]; 7.66 µM (active) in experiment [3]; 34.3 µM (active) in experiment [4]; 15 µM (active) in [5]; 2.87 µM (active) in experiment [9]; 7 µM (active) in experiment [6]. Moreover, the result in [2], in [8], in [7] and in [16] was inactive.
